Results from PubChem BioAssay (NCATS).
Calls of active or inactive are those of the source. Calls come from the whole dose curve; as a rule, active = well fitted activation curve with a large enough effect; inconclusive = small, poorly fitted or top-dose-only effect; inactive = flat fitted curve, though single readings scatter.

test: Cellular Toxicity (caspase-3) SHSY5Y (AID 657); conditions: SH-SY5Y caspase-3 activation, DMSO zero, 10 µM staurosporine = 100%; series mostly up to 91.7 µM
Description: NIH Chemical Genomics Center [NCGC]
NIH Molecular Libraries Screening Centers Network [MLSCN]
National Institutes of Environmental Health Sciences [NIEHS]
National Toxicology Program [NTP]
We have developed a 1536-well cell-based assay for quantitative high throughput screening (qHTS) against a number of cell lines to determine in vitro caspase 3/7 activity of small molecules. This particular assay uses the SH-SY5Y cell line which is derived from human neuroblastoma.
NCGC Assay Protocol Summary:
The Caspase-Glo 3/7 assay (Promega) is a homogeneous method to measure caspase-3 and caspase-7 activities in cultured cells. The quantitation of caspase 3/7 activity is based on the cleavage of a peptide-aminoluciferin substrate. After caspase cleaves the substrate the free aminoluciferin is liberated and serves as the substrate of luciferase, which generates the light. The luminescent signal is proportional to the amount of caspase 3/7 activity present.
Using the Caspase-Glo 3/7 assay, the amount of caspase 3/7 activity was measured in the SH-SY5Y cell line with complete culture medium following compound treatment for 16 hours. The assay was performed in opaque white 1536-well plates. In the screen, staurosporine and doxorubicin were used as positive controls. Library compounds were measured for their ability to cause the activation of caspase 3/7 in the cell line, as reflected by an increase in luminescence signal, in a concentration-dependent manner. Data were normalized to the controls for basal activity (DMSO only) and 100% stimulation (10 uM staurosporine). AC50 values were determined from concentration-response data modeled with the standard Hill equation.
qHTS protocol for caspase 3/7 assay in SH-SY5Y cells
[Step] [Parameter] [Value] [Description]
1. Reagent; 5 uL; 1500 SH-SY5Y cells/well
2. Time; 5 hr; 37 °C incubation
4. Controls; 23 nL; doxorubicin 7 pM to 100 uM & staurosporine 1.4 pM to 20 uM
5. Time; 16 hr; 37 °C incubation
6. Reagent; 5 uL; Caspase-Glo 3/7 reagent
7. Time; 1 hr; Room Temperature
8. Detection; Luminescence; Viewlux plate reader
Keywords: caspase 3/7, apoptosis, SH-SY5Y cell line, luminescence, NTPHTS, NTPHTS_NCGC, NIEHS, EPA, DSSTox, MLSMR, MLSCN, NIH Roadmap, qHTS, NCGC

SMILES	outcome
CC/C=C/C#N	inactive
Cc1cc(C)cc(N)c1	inactive
Nc1nc(-c2ccccc2)cs1	inactive
Oc1c(Cl)ccc(Cl)c1Cl	inactive
S=C([S-])NCCNC(=S)[S-].[Zn+2]	inactive
OCCO	inactive
O=C(O)c1cc(Cl)cc(Cl)c1	inactive
COc1ccc(OC)cc1	inactive
Cc1ccc2nc(-c3ccc(N)cc3)sc2c1S(=O)(=O)O	inactive
O=C(O)c1ccc(C(=O)O)cc1	inactive
O=C(Cl)c1cccc([N+](=O)[O-])c1	inactive
C=CC(=O)NC(C)C	inactive
Cc1ccc(S(=O)(=O)NC2CCCCC2)cc1	inactive
C=C(C)C(=O)OCCCCCCCCCC	inactive
NC(=O)CCCCC(N)=O	inactive
COCCOC(=O)c1ccccc1C(=O)OCCOC	inactive
COC(=O)CCC(=O)OC	inactive
C/C=C1\CC2C=CC1C2 (stereo not given)	inactive
C=Cc1ccccn1	inactive
Cc1cccc(C)c1	inactive

SMILES	outcome
O=C(O)c1c(Cl)cccc1Cl	inactive
O=C(O)c1cccc([N+](=O)[O-])c1	inactive
Cc1cc(C)cc([N+](=O)[O-])c1	inactive
CCCCCNCCCCC	inactive
NC(=O)NC(N)=O	inactive
CC(=O)Nc1ccc(C)cc1	inactive
Nc1cccc(C(F)(F)F)c1	inactive
C=C(C)C(N)=O	inactive
CCCC=O	inactive
CCCCCCC(=O)O	inactive
C=C(C)C1CC=C(C)C(OC(C)=O)C1 (stereo not given)	inactive
C=C(C)C(=O)OCC(C)O (stereo not given)	inactive
Cc1ccccc1C=O	inactive
CCCCCCCCC	inactive
Cc1ccc(Cl)cc1N	inactive
O=C(O)CNC(=O)c1ccc([N+](=O)[O-])cc1	inactive
CCNc1cc(O)ccc1C	inactive
O=C1OC(=O)c2c(Cl)c(Cl)c(Cl)c(Cl)c21	inactive
Cc1cc([N+](=O)[O-])ccc1N	inactive
CC(C)Cc1nccs1	inactive
